Each structure is given as a SMILES string. Inconclusive results are not listed. Entries that show only a call come without a potency. Activity calls are given as the source filed them. Calls follow the shape of the dose curve; as a rule, active = well fitted cell-killing curve with a large enough effect; inconclusive = small, poorly fitted or top-dose-only effect, or effect the other way; inactive = no such curve, though single readings can be large or run the other way.
Potency is read from the fitted curve at half-maximal effect.

The experiment can be described thus: Quantitative High-Throughput drug screen in 47 multiple myeloma cell lines against the NCATS MIPE library collection: KMM1_JCRB cell viability assay (AID 1918960). Also: nearly all actives have a fitted effect of over 30% in size. Conditions: KMM1 myeloma viability, CellTiter-Glo ATP luminescence, 48 h; series mostly up to 45.8 µM. From the text:
PI: Beverly A. Mock Ph.D.
Laboratory of Cancer Biology and Genetics,
Center for Cancer Research, National Cancer Institute,
National Institute of Health, Bethesda, Maryland
Drug resistance and disease progression are common in multiple myeloma (MM) patients, underscoring the need for new therapeutic combinations. […] We hypothesized that effective combinations would reduce MYC expression and enhance p16 activity. […] These preclinical data identify potentially useful drug combinations for evaluation in drug-resistant MM and reveal potential mechanisms of combined drug sensitivity.
Described herein is the primary MIPE qHTS used to cherrypick compounds. Validated compounds were then further tested for potential synergistic activiy.
[1] Peat TJ, Gaikwad SM, Dubois W, Gyabaah-Kessie N, Zhang S, Gorjifard S, Phyo Z, Andres M, Hughitt VK, Simpson RM, Miller MA, Girvin AT, Taylor A, Williams D, D'Antonio N, Zhang Y, Rajagopalan A, Flietner E, Wilson K, Zhang X, Shinn P, Klumpp-Thomas C, McKnight C, Itkin Z, Chen L, Kazandijian D, Zhang J, Michalowski AM, Simmons JK, Keats J, Thomas CJ, Mock BA. Drug combinations identified by high-throughput screening promote cell cycle transition and upregulate Smad pathways in myeloma. Cancer Lett. 2023 Aug 1;568:216284. doi: 10.1016/j.canlet.2023.216284. Epub 2023 Jun 24. PMID: 37356470; PMCID: PMC10408729.
SEQUENCE No. (e.g., 1, 2, 3, etc.); […] (e.g., Cells, Incubation, Reagent, etc.); VALUE and DESCRIPTION.
1; Cells; 5 uL; white, solid bottom 1536-well Greiner assay plate.
2; Compounds; 23 nL; Kalypsis pin tool (Wako USA) equipped with a 1536-well pin head to transfer to the assay plates.
3; Incubation; 48 hours; 37C incubation.
4; Reagent;5uL; CellTiter Glo (Promega).
5; Detector; 425V; Luminescence; Viewlux PerkinElmer.
NOTES (numbers refer to Sequence numbers above)
1. The cell-based screening methods employed in this study were like those previously published. Briefly, the corresponding myeloma cell lines were screened in 1,536-well plates with 500 cells, 5-uL per well for inhibition of cell viability (assessed by measuring ATP levels with CellTiterGlo).
2. NCATS MIPE 4.0 library of approved and investigational drugs were added using the Kalypsis pin tool. Wells treated with DMSO only for 100% viability and media only cells for 0% viability were used as controls.
3. The assay plates were covered and incubated for 48 hours in a 37C, 5% CO2 incubator with controlled humidity.
4. After 48 hours, CellTilter-GloTM luminescent substrate mix (Promega) reagent was added to the assay plate and plates we incubated for 5 min at room temperature.
5. Signal was measured as median relative luminescence units on a ViewLux (PerkinElmer) multiplate reader.
[1] Heske CM, Davis MI, Baumgart JT, Wilson K, Gormally MV, Chen L, Zhang X, Ceribelli M, Duveau DY, Guha R, Ferrer M, Arnaldez FI, Ji J, Tran HL, Zhang Y, Mendoza A, Helman LJ, Thomas CJ. Matrix Screen Identifies Synergistic Combination of PARP Inhibitors and Nicotinamide Phosphoribosyltransferase (NAMPT) Inhibitors in Ewing Sarcoma. Clin Cancer Res. 2017 Dec 1;23(23):7301-7311. doi: 10.1158/1078-0432.CCR-17-1121. Epub 2017 Sep 12. PMID: 28899971; PMCID: PMC6636827.
(In general: In ATP-based viability assays light output follows the ATP content of the culture.)
Consider `Cc1sc2c(c1C)C(c1ccc(Cl)cc1)=N[C@@H](CC(=O)OC(C)(C)C)c1nnc(C)n1-2`, for which the Potency is 0.0662 µM (active).

As for `CN(C)CCN(C)CCc1ccc(Cl)c(Cl)c1`, the Potency entry was “inactive”.

As for `Cn1cc(C2=C(c3cn(C4CCN(Cc5ccccn5)CC4)c4ccccc34)C(=O)NC2=O)c2ccccc21`, the Potency is 4.18 µM (active).

For the compound `CCCC(C)(COC(N)=O)COC(=O)NC(C)C` (centres undefined), the Potency entry is “inactive”.

Take `Fc1ccc(C(OCCN2CCN(CCCc3ccccc3)CC2)c2ccc(F)cc2)cc1`: the Potency entry was “inactive”.

As to `CC1=C2C[C@@H]3[C@@H](CC=C4C[C@@H](O)CC[C@@]43C)[C@@H]2CC[C@]12O[C@H]1C[C@H](C)CN[C@H]1[C@H]2C`, the Potency entry is “inactive”.

In the case of `CC(C)CC(N(C)C)C1(c2ccc(Cl)cc2)CCC1` (centres undefined), the Potency entry is “inactive”.

Turning to `N[C@@H](Cc1ccc(N(CCCl)CCCl)cc1)C(=O)O`, the Potency is 13.2 µM (active).

With `O=C(O)C(=O)c1cn(Cc2ccccc2)c2ccc(-c3ccc(OC(F)(F)F)cc3)cc12`, the Potency entry was “inactive”.

For `CN1CCN(C(=O)O[C@H]2c3nccnc3C(=O)N2c2ccc(Cl)cn2)CC1`, the Potency entry is “inactive”.

For the compound `CNC(=O)c1ccc(N2C(=S)N(c3ccc(C#N)c(C(F)(F)F)c3)C(=O)C23CCC3)cc1F`, the Potency was 16.6 µM (active).

`CC(O)(CS(=O)(=O)c1ccc(F)cc1)C(=O)Nc1ccc(C#N)c(C(F)(F)F)c1` (centres undefined): the Potency was 2.64 µM (active).

Take `O=C1CC[C@@]2(O)[C@H]3Cc4ccc(O)c5c4[C@@]2(CCN3CC2CC2)[C@H]1O5`: the Potency result was “inactive”.

Consider `NCC1(CC(=O)O)CCCCC1`, for which the Potency result is “inactive”.

`COC[C@@H](NC(C)=O)C(=O)NCc1ccccc1`: the Potency entry is “inactive”.

For `C=C(C)[C@H]1Cc2c(ccc3c2O[C@@H]2COc4cc(OC)c(OC)cc4[C@@H]2C3=O)O1`, the Potency is 0.235 µM (active).

As for `CN(C)CCc1ccc(O)cc1`, the Potency entry was “inactive”.

Turning to `Cn1c(CCCC(=O)O)nc2cc(N(CCCl)CCCl)ccc21`, the Potency result is “inactive”.

`C[C@@H]1[C@@H](C(=O)C[C@H]2O[C@@H]3O[C@]4(C)CC[C@@H]5[C@H](C)CC[C@@H]([C@H]2C)[C@@]35OO4)O[C@@H]2O[C@]3(C)CC[C@H]4[C@H](C)CC[C@@H]1[C@@]24OO3`: the Potency was 0.0469 µM (active).

Regarding `COc1ccc(C(=O)c2c(C)n(CCN3CCOCC3)c3ccccc23)cc1`, the Potency result was “inactive”.

For `Cc1cccc(C)c1NC(=O)CN1CCCC1=O`, the Potency result is “inactive”.

Take `COC[C@H]1OC(=O)c2coc3c2[C@@]1(C)C1=C(C3=O)C2CCC(=O)[C@@]2(C)C[C@H]1OC(C)=O` (some centres undefined): the Potency was 7.43 µM (active).

On to `C[C@@H]1[C@@H](CC(C[C@H]2O[C@@H]3O[C@]4(C)CC[C@@H]5[C@H](C)CC[C@@H]([C@H]2C)[C@@]35OO4)C[S+](=O)([O-])c2ccc(COC(=O)N(C)C)cc2)O[C@@H]2O[C@]3(C)CC[C@H]4[C@H](C)CC[C@@H]1[C@@]24OO3` (some centres undefined), for which the Potency is 0.105 µM (active).

Regarding `CN(C)[C@@H]1C(=O)C(C(N)=O)=C(O)[C@@]2(O)C(=O)C3=C(O)c4c(O)cccc4[C@@](C)(O)[C@H]3C[C@@H]12`, the Potency entry is “inactive”.
